Measurements as given in PubChem BioAssay (NCATS).
Values joined by “and” are separate entries in the source; they are usually repeats but may differ in a detail not shown here. Equal entries are not always repeated. A number with no mark means an inactive call. Inconclusive results are not listed. Active and inactive are the calls of the source. Unless noted, calls follow the shape of the full dose curve.

Assays:
[1] = target: Bile acid receptor (Homo sapiens) (UniProt Q96RI1); assay: qHTS assay for small molecule agonists of farnesoid X receptor signaling (AID 588527); settings: HEK293T FXR-UAS-bla, beta-lactamase ratio, 16 h; activation: hits give high values;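 also: series mostly up to about 77 µM; 0% = vehicle basal and 100% = reference agonist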
Bile acid receptor (Homo sapiens), sequence (Q96RI1 whole entry, looked up): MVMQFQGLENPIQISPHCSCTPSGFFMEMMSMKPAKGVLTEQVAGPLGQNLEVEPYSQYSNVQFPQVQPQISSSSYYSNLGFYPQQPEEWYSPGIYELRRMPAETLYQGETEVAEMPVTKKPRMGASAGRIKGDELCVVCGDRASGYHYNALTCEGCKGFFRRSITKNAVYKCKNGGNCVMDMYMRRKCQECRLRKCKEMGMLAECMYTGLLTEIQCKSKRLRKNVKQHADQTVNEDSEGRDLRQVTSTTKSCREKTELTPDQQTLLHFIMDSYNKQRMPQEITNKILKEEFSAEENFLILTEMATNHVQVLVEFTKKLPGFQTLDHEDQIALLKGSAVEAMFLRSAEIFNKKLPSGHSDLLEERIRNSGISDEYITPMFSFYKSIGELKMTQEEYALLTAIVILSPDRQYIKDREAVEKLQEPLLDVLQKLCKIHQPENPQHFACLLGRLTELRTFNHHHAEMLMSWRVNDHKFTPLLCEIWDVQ
Method in brief: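 Read-out: beta-lactamase reporter fluorescence with CCF4 substrate in GeneBLAzer FXR-UAS-bla HEK293T cells, after 16 h compound exposure at 37 C. Response scaled between DMSO basal (0%) and chenodeoxycholic acid at 100 uM (100%).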

[2] = target: Glucocorticoid receptor (Homo sapiens) (UniProt P04150); assay: qHTS assay for small molecule agonists of glucocorticoid receptor signaling (AID 588532; active = well fitted curve in the direction sought with a large enough effect in the signal ratio, with a control signal flat; the % refers to the signal ratio;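 also: 100% = dexamethasone at 0.1 µM and 0% = DMSO only wells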); settings: HeLa MMTV-bla, beta-lactamase ratio, agonist, 18 h; activation: hits give high values, percent of dexamethasone control, DMSO zero
Glucocorticoid receptor (Homo sapiens), sequence (P04150 whole entry, looked up): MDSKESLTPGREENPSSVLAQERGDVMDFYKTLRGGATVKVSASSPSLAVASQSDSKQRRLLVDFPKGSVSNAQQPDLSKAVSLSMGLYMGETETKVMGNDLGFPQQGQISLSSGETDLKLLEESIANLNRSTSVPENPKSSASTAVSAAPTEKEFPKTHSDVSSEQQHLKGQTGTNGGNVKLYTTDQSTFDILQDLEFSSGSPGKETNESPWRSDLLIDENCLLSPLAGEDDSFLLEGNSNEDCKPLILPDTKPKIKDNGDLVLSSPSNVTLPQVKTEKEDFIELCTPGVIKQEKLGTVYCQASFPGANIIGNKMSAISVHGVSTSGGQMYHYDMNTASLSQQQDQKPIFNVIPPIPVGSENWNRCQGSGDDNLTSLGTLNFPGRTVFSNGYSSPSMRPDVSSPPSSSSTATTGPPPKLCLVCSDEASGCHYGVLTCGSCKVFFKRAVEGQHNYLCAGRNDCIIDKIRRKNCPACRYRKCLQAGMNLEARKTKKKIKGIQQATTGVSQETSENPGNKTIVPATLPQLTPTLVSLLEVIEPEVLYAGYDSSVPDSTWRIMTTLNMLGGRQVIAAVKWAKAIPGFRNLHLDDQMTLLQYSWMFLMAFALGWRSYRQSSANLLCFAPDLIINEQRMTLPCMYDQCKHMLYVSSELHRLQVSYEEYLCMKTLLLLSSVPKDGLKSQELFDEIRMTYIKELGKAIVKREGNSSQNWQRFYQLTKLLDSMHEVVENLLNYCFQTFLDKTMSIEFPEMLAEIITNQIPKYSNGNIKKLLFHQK
Method in brief: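 MMTV-bla HeLa, beta-lactamase reporter; medium with 1% charcoal/dextran-stripped FBS; cpds up to 92 uM, 18 h, 37 C; CCF4 readout 460/530 nm; Hill fit → EC50, efficacy vs 0.1 uM dexamethasone = 100%.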

[3] = target: Peroxisome proliferator-activated receptor delta (Homo sapiens) (UniProt Q03181); assay: qHTS assay for small molecule agonists of peroxisome proliferator-activated receptor delta signaling (AID 588534);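 also: 0% = DMSO basal wells and 100% = positive control agonist at 10 µM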
Peroxisome proliferator-activated receptor delta (Homo sapiens), sequence (Q03181 whole entry, looked up): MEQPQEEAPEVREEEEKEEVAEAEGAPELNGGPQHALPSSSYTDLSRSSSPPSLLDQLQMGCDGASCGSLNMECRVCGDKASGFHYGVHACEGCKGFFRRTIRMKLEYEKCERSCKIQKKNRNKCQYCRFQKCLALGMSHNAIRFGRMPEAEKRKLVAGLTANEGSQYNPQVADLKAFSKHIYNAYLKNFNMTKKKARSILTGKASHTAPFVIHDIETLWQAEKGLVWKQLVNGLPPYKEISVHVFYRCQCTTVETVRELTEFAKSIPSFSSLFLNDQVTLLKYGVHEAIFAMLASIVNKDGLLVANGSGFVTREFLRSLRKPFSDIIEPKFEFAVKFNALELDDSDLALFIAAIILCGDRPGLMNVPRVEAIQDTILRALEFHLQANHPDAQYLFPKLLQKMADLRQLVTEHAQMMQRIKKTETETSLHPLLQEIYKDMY
Method in brief: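 Agonist-mode qHTS; reporter cells, 5 hrs 37 C pre-incubation; compound titration, 18 hrs 37 C; CCF4 dye, 2 hrs RT; fluorescence read. EC50/efficacy via Hill fit.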

[4] = target: Vitamin D3 receptor (Homo sapiens) (UniProt P11473); assay: qHTS assay for small molecule agonists of vitamin D receptor signaling (AID 588543);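 also: 0% = DMSO basal and 100% = reference agonist control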
Vitamin D3 receptor (Homo sapiens), sequence (P11473 whole entry, looked up): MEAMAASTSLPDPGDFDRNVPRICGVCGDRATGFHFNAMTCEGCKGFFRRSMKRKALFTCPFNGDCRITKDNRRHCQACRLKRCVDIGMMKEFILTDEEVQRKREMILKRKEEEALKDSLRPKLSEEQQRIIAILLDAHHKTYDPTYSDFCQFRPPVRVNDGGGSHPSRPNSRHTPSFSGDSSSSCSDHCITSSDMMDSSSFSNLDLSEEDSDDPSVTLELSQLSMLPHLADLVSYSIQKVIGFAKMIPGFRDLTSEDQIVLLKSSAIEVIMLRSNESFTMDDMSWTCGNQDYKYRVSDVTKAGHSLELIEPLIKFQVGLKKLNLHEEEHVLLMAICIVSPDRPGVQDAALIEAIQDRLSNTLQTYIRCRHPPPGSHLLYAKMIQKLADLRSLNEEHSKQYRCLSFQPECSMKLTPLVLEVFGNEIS
Method in brief: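 Reporter cells (HEK293T, VDR-UAS-bla) were seeded in medium with 2% charcoal-stripped serum and incubated 5 h, then compounds in concentration series were added for 16 h at 37 °C. Stimulation was scaled between DMSO basal and 50 nM 1α,25-dihydroxyvitamin D3.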

[5] = target: Thyroid hormone receptor beta (Homo sapiens) (UniProt P10828); assay: qHTS assay for small molecule agonists of thyroid hormone receptor beta signaling (AID 588545)
Thyroid hormone receptor beta (Homo sapiens), sequence (P10828 whole entry, looked up): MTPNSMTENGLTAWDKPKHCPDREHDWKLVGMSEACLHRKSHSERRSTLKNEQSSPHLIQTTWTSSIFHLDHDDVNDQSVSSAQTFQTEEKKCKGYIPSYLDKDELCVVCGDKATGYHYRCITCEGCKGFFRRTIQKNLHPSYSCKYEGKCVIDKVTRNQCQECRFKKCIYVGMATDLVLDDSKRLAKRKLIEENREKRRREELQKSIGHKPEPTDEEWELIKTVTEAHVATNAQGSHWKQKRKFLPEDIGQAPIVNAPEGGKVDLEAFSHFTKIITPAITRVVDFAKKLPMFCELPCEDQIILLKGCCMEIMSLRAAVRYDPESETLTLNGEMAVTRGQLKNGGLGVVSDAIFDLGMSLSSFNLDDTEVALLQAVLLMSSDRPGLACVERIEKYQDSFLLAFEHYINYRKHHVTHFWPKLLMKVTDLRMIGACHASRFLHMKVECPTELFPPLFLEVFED
Method in brief: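 Agonist activity was read as beta-lactamase CCF4 fluorescence (405 ex, 460/530 em), scaled between DMSO (0%) and 10 nM T3 (100%), then Hill-fitted for EC50 and efficacy. HEK 293 TR-UAS-bla cells in 2% charcoal/dextran FBS medium were exposed 18 h at 37 C.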

[6] = target: Thyroid hormone receptor beta (Homo sapiens) (UniProt P10828); assay: qHTS assay for small molecule antagonists of thyroid hormone receptor beta signaling (AID 588547; active = well fitted inhibition curve with a large enough effect in the signal ratio, with a control signal flat, not every such curve was filed as active; the % refers to the signal ratio;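 also: cells stimulated with 0.4 nM T3 agonist during compound exposure; series mostly up to about 77 µM; % is scaled to controls: 0 for no effect and ±100 for the full control effect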); settings: TR-UAS-bla HEK293, beta-lactamase ratio, antagonist mode, 18 h
Method in brief: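 TR-UAS-bla GripTite HEK293 cells in 2% charcoal/dextran FBS medium were preincubated 4 h at 37 C, given compound (0.59 nM to 92 uM) plus 0.4 nM T3 (final) for 18 h, then CCF4 for 2 h at RT; Hill fit gave IC50.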

[7] = qHTS assay for small molecule activators of the p53 signaling pathway (AID 651743; active = well fitted activation curve with a large enough effect in the signal ratio, not every such curve was filed as active; the % refers to the signal ratio; also: series mostly up to about 92 µM; % of control where 0% means no effect); settings: HCT-116 p53RE-bla, beta-lactamase FRET ratio, 16 h; activation: hits give high values
Method in brief: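 Agonist-mode quantitative HTS in HCT-116 cells carrying a p53-response-element beta-lactamase reporter; 16 h compound treatment at 37 C, then FRET substrate loading for 2 h at room temperature and fluorescence read.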

[8] = qHTS assay for small molecule activators of the nuclear factor-kappa B (NF-kB) signaling pathway (AID 651749; active = well fitted activation curve with a large enough effect in the signal ratio; the % refers to the signal ratio; also: series mostly up to about 77 µM; % of control where 0% means no effect); settings: NF-kB-bla ME-180 cells, beta-lactamase FRET ratio, 16 h; activation: hits give high values
Method in brief: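 Human ME-180 cervical cells with an NF-kB-bla construct; compounds added via 23 nL pin transfer, DMSO as vehicle; incubation 16 hr. Reporter activity measured by FRET disruption.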

[9] = qHTS assay for environmental chemicals that activate the Aryl hydrocarbon Receptor (AhR) signaling pathway (AID 651777; active = well fitted curve in the direction sought with a large enough effect; an effect the other way counts as inactive or inconclusive; also: % of control where 0% means no effect; nearly all actives have a fitted effect of over 15% in size); settings: 1A2-DRE human hepatoma cells, luciferase, 24 h; activation: hits give high values
Method in brief: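 Reporter gene assay: hepatoma cells with DRE/CYP1A2-luciferase, 24 hr compound incubation at 37 C, 5% CO2, luminescence after One-Glo (30 min, RT).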

[10] = target: Peroxisome proliferator-activated receptor alpha (Homo sapiens) (UniProt Q07869); assay: qHTS assay for small molecule agonists of the peroxisome proliferator-activated receptor alpha (PPARalpha) signaling pathway (AID 651778; active = well fitted curve in the direction sought with a large enough effect; an effect the other way counts as inactive or inconclusive; also: % of control where 0% means no effect); settings: PathHunter PPARalpha complementation, chemiluminescence, 6 h; max response: hits give high values
Peroxisome proliferator-activated receptor alpha (Homo sapiens), sequence (Q07869 whole entry, looked up): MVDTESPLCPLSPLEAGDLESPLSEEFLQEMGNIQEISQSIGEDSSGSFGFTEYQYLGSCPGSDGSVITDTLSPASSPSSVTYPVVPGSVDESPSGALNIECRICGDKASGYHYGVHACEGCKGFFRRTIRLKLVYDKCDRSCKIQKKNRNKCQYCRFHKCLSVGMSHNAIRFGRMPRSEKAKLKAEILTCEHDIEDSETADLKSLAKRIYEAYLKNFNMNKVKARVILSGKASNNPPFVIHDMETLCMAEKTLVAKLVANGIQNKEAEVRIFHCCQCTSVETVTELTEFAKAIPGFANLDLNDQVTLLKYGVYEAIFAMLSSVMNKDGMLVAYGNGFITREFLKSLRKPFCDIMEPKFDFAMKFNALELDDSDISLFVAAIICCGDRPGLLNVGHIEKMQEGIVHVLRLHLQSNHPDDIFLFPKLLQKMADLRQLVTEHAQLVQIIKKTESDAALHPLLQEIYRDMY
Method in brief: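 Cells plated at 2,000/well and held overnight at 37 C, 5% CO2, then compound added by pin tool for 6 hr; after PathHunter detection reagent and 60 min at room temperature, chemiluminescence from enzyme complementation was read.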

[11] = qHTS assay for small molecule agonists of the antioxidant response element (ARE) signaling pathway measured by Nrf2-dependant transcriptional activity (AID 720636; active = well fitted curve in the direction sought with a large enough effect in the repeat runs; an effect the other way counts as inactive or inconclusive;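 also: HepG2 cells with an ARE-driven luciferase reporter; % of control where 0% means no effect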)
Method in brief: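 Nrf2-dependent transcription is measured in ARE-luc HepG2 cells: compound is applied for 16 hr at 37 C after a 6 hr attachment period, and luciferase activity is quantified by luminescence using ONE-Glo.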

[12] = qHTS assay for small molecule agonists of the antioxidant response element (ARE) signaling pathway measured by Nrf2-dependant transcriptional activity - cell viability counter screen (AID 720653; active = well fitted curve in the direction sought with a large enough effect in the repeat runs; an effect the other way counts as inactive or inconclusive; also: % is scaled to controls: 0 for no effect and ±100 for the full control effect); settings: ARE-bla HepG2 viability, CellTiter-Glo ATP luminescence, 16 h; max response: hits give low values
Method in brief: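 ARE-bla HepG2 cells (2,000/well) rested 5 hrs at 37C/5% CO2, then exposed to compounds in DMSO for 16 hrs. Viability was read in the same wells as intracellular ATP by luminescence, 30 min at room temperature after reagent addition.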

[13] = qHTS assay for cell viability of HEK293 cells (AID 743288; active = well fitted curve in the direction sought with a large enough effect; an effect the other way counts as inactive or inconclusive; also: % is scaled to controls: 0 for no effect and ±100 for the full control effect; nearly all actives have a fitted effect of over 50% in size); settings: ATP luminescence (CellTiter-Glo), 18 h; max response: hits give low values
Method in brief: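 Viable-cell counts were inferred from luciferase-based ATP content in HEK293 cells seeded at 2,000/well, pre-incubated ≥5 h, then dosed with DMSO-solubilised compounds for 18 h at 37 C.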

[14] = qHTS assay for cell viability of the p53RE-bla HCT-116 cell line (AID 743292; active = well fitted curve in the direction sought with a large enough effect; an effect the other way counts as inactive or inconclusive; also: % is scaled to controls: 0 for no effect and ±100 for the full control effect; nearly all actives have a fitted effect of over 55% in size)
Method in brief: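 ATP-based luminescence, 16 h compound exposure at 37 C, p53RE-bla HCT-116 cells at 4,000/well.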

[15] = target: Nuclear receptor subfamily 1 group I member 2 (Rattus norvegicus) (UniProt Q9R1A7); assay: qHTS assay for small molecule activators of the rat pregnane X receptor (rPXR) signaling pathway (AID 651751; call rule not given here; also: 0% is about no effect); settings: rPXR reporter cells, luciferase (One-Glo), 24 h
Nuclear receptor subfamily 1 group I member 2 (Rattus norvegicus), sequence (Q9R1A7 whole entry, looked up): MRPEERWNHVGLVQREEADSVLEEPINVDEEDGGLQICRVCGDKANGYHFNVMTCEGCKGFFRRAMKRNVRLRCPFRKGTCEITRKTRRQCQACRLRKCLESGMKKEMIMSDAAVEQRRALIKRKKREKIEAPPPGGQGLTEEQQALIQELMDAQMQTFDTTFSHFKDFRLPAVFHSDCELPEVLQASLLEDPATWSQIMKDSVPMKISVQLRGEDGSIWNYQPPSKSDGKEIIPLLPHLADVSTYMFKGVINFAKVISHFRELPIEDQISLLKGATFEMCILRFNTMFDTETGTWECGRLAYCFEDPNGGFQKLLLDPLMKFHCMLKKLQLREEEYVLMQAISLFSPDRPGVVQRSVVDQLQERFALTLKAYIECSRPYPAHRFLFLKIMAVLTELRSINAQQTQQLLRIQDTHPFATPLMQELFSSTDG

[16] = qHTS assay for small molecule activators of the human pregnane X receptor (PXR) signaling pathway (AID 720659; call rule not given here; also: 0% is about no effect)

CC(c1ccc(O)cc1)(c1ccc(O)cc1)c1ccc(O)cc1
activation [1]: 12.5%
activation [2]: -5.2%
outcome [3]: inactive
outcome [4]: inactive
Potency [5]: inactive
activity change % (negative = inhibition) [6]: -15%
activation [7]: -9.57%
activation [8]: 2.37%
activation [9]: -4%
max response [10]: -5.19%
Potency [11]: inactive
max response [12]: -3.26%
max response [13]: -0.68%
Potency [14]: inactive
max response [15]: -0.575%

CC[C@H]1CCCC(O[C@H]2CC[C@H](N(C)C)[C@@H](C)O2)[C@@H](C)C(=O)C2=C[C@@H]3[C@@H](C=C[C@@H]4C[C@@H](O[C@@H]5O[C@@H](C)[C@H](OC)[C@@H](OC)[C@H]5OC)C[C@@H]34)[C@@H]2CC(=O)O1 (stereo not given in full)
activation [1]: 3.6%
activation [2]: -4.34%
Potency [5]: inactive
activation [7]: -4.77%
activation [8]: -0.423%
activation [9]: -0.354%
max response [10]: -2.17%
Potency [11]: inactive
max response [12]: 3.99%
max response [13]: -1.89%
Potency [14]: inactive
max response [15]: -7.6%
outcome [16]: inactive

CCCCCCOCCOCCO
activation [1]: -1.2%
outcome [3]: inactive

Oc1cccc(Nc2ccccc2)c1
activation [1]: 0.64%
outcome [3]: inactive

O=C(O)C(c1ccc(Cl)cc1)c1ccc(Cl)cc1
activation [1]: -2.74%
outcome [3]: inactive

O=C(O)CC(C(=O)O)C(CC(=O)O)C(=O)O (stereo not given)
activation [1]: -1.38% and -0.082%
outcome [3]: inactive

C[Si]1(C)O[Si](C)(C)O[Si](C)(C)O[Si](C)(C)O1
activation [1]: -3.3%
outcome [3]: inactive

CC(C)(C)c1ccc(CSc2cnn(C(C)(C)C)c(=O)c2Cl)cc1
activation [1]: 6.79%
activation [2]: -0.474%
activation [9]: -3.11%
max response [10]: -6%
Potency [11]: inactive
Potency [14]: inactive
outcome [16]: inactive

COc1ccc(N)c(C)c1
activation [1]: -1.77%
outcome [3]: inactive

O=[N+]([O-])c1ccc(NCCO)c(OCCO)c1
activation [1]: -1.27%
outcome [3]: inactive

CC(C)Cc1nccs1
activation [1]: -0.154%
outcome [3]: inactive

CCOCCOCC
activation [1]: -1.11%
outcome [3]: inactive

N#Cc1ccccc1
activation [1]: -3.25%
outcome [3]: inactive

CC(=O)Nc1ccc(N)cc1
activation [1]: 1.67%
outcome [3]: inactive

Cc1ccc(CO)cc1
activation [1]: -3.46%
outcome [3]: inactive

CCCCOCCO
activation [1]: -0.315% and -0.896% and 3.38%
outcome [3]: inactive

C/C=C1\CC2C=CC1C2 (stereo not given)
activation [1]: 0.0193%
outcome [3]: inactive

NCCCCCCCCCCCC(=O)O
activation [1]: 0.942%
outcome [3]: inactive

Cc1ccc(C(=O)O)cc1
activation [1]: -1.14%
outcome [3]: inactive

NC(=O)Cc1cccc2ccccc12
activation [1]: 0.544%
outcome [3]: inactive

CCO
activation [1]: -3.44%
outcome [3]: inactive

O=C=NCCCCCCN=C=O
activation [1]: 0.566%
outcome [3]: inactive

CC(C)c1cccc(C(C)C)c1
activation [1]: -1.96%
outcome [3]: inactive

CC(=O)OC(C)C
activation [1]: -1.76%
outcome [3]: inactive

CCCCC/C=C/C=C/C=O
activation [1]: 3.19% and -0.429%
outcome [3]: inactive

CCCCOCCOCCOC(=O)CCCCC(=O)OCCOCCOCCCC
activation [1]: 3.42%
outcome [3]: inactive

C=CC(=O)OCC[N+](C)(C)C
activation [1]: -2.87%
outcome [3]: inactive

CC1(C)CC(NCCCCCCNC2CC(C)(C)NC(C)(C)C2)CC(C)(C)N1
activation [1]: 5.33%
outcome [3]: inactive

CCCCCCCOC(=O)c1ccccc1C(=O)OCCCCCCC
activation [1]: -0.976%
outcome [3]: inactive

CCc1ccc(C(c2ccc(CC)cc2)C(Cl)Cl)cc1
activation [1]: 3.04%
outcome [3]: inactive

COC(=O)CCCCC(=O)OC
activation [1]: -2.8% and 3.47% and -2.74%
outcome [3]: inactive

CC(=O)CC(=O)Nc1ccccc1
activation [1]: 0.0824% and -0.252%
outcome [3]: inactive

CC(C)(c1cc(Br)c(O)c(Br)c1)c1cc(Br)c(O)c(Br)c1
activation [1]: 3.15% and 6.79% and 4.84%
outcome [3]: inactive

OCl
activation [1]: 1.09%
outcome [3]: inactive

CCC(C)=O
activation [1]: -0.657%
outcome [3]: inactive

CC#N
activation [1]: -1.26%
outcome [3]: inactive

Oc1c(Cl)cc(Cl)c(Cl)c1Cl
activation [1]: -1.79% and -2.07%
outcome [3]: inactive

FC(F)(F)c1cccc(Cl)c1
activation [1]: -1.67%
outcome [3]: inactive

CNc1nc(=O)n(C2CCCCC2)c(=O)n1C
activation [1]: -6.04%
outcome [3]: inactive

CCCCC
activation [1]: -0.0908%
outcome [3]: inactive

CN(CCO)CC(O)Cn1cnc2c1c(=O)n(C)c(=O)n2C (stereo not given) (tested in a mixture with another compound)
activation [1]: 1.67%
outcome [3]: inactive

IC(I)I
activation [1]: 0.284% and 0.834%
outcome [3]: inactive

CCCCN(CCO)CCCC
activation [1]: -4.1%
outcome [3]: inactive

CCCCCCCCC1CO1 (stereo not given)
activation [1]: 0.755%
outcome [3]: inactive

O=C(O)c1ccc(Cl)c(Cl)c1
activation [1]: -2.87%
outcome [3]: inactive

CC(N)CN (stereo not given)
activation [1]: -2.35%
outcome [3]: inactive

OCc1cccc(Oc2ccccc2)c1
activation [1]: -0.998%
outcome [3]: inactive

O=[N+]([O-])c1ccc(CCO)cc1
activation [1]: -0.12%
outcome [3]: inactive

COC(=O)c1ccc(CNS(C)(=O)=O)cc1S(=O)(=O)NC(=O)Nc1nc(OC)cc(OC)n1
activation [1]: -2.61%
outcome [3]: inactive

O=S(c1ccc(Cl)cc1)c1cc(Cl)c(Cl)cc1Cl (stereo not given)
activation [1]: 0.155%
outcome [3]: inactive

CCOC(C)(C)C
activation [1]: 2.11%
outcome [3]: inactive

Nc1ncnc2c1ncn2[C@H]1CC[C@@H](CO)O1
activation [1]: 0.029% and -3.36%
outcome [3]: inactive

CCC(O)C(C)(C)C (stereo not given)
activation [1]: 0.367%
outcome [3]: inactive
